Results from PubChem BioAssay (NCATS).
Results filed as inconclusive are left out. Entries that show only a call come without a potency. Activity calls are given as the source filed them. Calls follow the shape of the dose curve; as a rule, active = well fitted inhibition curve with a large enough effect; inconclusive = small, poorly fitted or top-dose-only effect; inactive = flat fitted curve, though single readings scatter.

Experiment: P-glycoprotein substrates identified in KB-8-5-11 adenocarcinoma cell line, qHTS therapeutic library screen (AID 1346987); also: nearly all actives have a fitted effect of over 65% in size
Conditions: KB-8-5-11 (P-gp overexpressing) viability, CellTiter-Glo, 72 h; series mostly up to 44.5 µM
Procedure, shortened: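 P-gp-mediated resistance screen: KB-8-5-11 cells treated 72 h with compounds in dose-response. CellTiter-Glo viability.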
Potency is read from the fitted curve at half-maximal effect.

Compound	Potency
CCN(CC)CCOC(=O)c1ccc(N)cc1Cl	inactive
CCCC(=O)O[C@]1(C(=O)COC(=O)CC)[C@@H](C)C[C@H]2[C@@H]3CCC4=CC(=O)C=C[C@]4(C)[C@@]3(F)[C@@H](O)C[C@@]21C	inactive
CN1CCN(c2ccc(OC(F)(F)F)c(Nc3ncc4c(n3)-c3c(c(C(N)=O)nn3CCO)CC4)c2)CC1	0.517 µM (active)
CCC(=O)O	inactive
NCCCC[C@H](NC(=O)[C@@H]1CCCN1C(=O)[C@@H]1CSSC[C@H](N)C(=O)N[C@@H](Cc2ccc(O)cc2)C(=O)N[C@@H](Cc2ccccc2)C(=O)N[C@@H](CCC(N)=O)C(=O)N[C@@H](CC(N)=O)C(=O)N1)C(=O)NCC(N)=O	inactive
S=C(c1ccc(-c2ccc(Cl)c(Cl)c2)o1)N1CCCCC1	inactive
O=C(NCCN1CCOCC1)c1cc2c(Oc3ccc(NC(=O)C4(C(=O)Nc5ccc(F)cc5)CC4)cc3)ccnc2[nH]1	inactive
Cc1ccc(C)c(-c2cc(C(F)(F)F)nn2-c2ccc(S(N)(=O)=O)cc2)c1	23.1 µM (active)
CO[C@@H]1CC(OC2CCC3(C)C(CCC45CCC(C6=CC(=O)OC6)C(C)(CCC43)C5=O)C2)O[C@H](C)[C@@H]1O[C@@H]1O[C@H](CO[C@@H]2O[C@H](CO)[C@@H](O)[C@H](O)[C@H]2O)[C@@H](O)[C@H](O)[C@H]1O (stereo not given in full)	4.37 µM (active)
O=C(O)CC(O)(CC(=O)O)C(=O)O	inactive
O=C(Nc1ccc(N2C(=O)[C@@H]3[C@H](C2=O)[C@@H]2C=C[C@H]3C2)c(Cl)c1)c1ccccn1	inactive
O=C(CCCN1CCC(n2c(=S)[nH]c3ccccc32)CC1)c1ccc(F)cc1	9.2 µM (active)
C[C@@H](NC(=O)C(=O)c1c[nH]c2ccc([N+](=O)[O-])cc12)c1ccccc1	inactive
CC(=O)NC(C(=O)O[C@H]1CCC(C)(C)[C@@H]2CC=C3C(=O)OCC3(O)[C@@]12C)C(C)C (stereo not given in full)	inactive
C[C@H](CN(C)C)Oc1nc(Nc2cc3cccc(Cl)c3cn2)cnc1C#N	2.91 µM (active)
COC1CC(=O)C23C(=O)NC(CC(C)C)C2C(C)C(C)=CC3/C=C(\C)CCCC1O (stereo not given)	inactive
CC(C)=CCC/C(C)=C/COCC1OC(n2ccc(=O)[nH]c2=O)C(O)C1O (stereo not given)	inactive
COc1c2c(c(C)c3c1C(=O)OC3)O[C@@]1(C)C[C@@H](OC(C)=O)[C@]34O[C@](OC)(CC[C@]3(C)[C@H]1C2)OC4(C)C	inactive
CC(=O)[C@H]1CC[C@H]2[C@@H]3CC=C4C[C@@H](OS(=O)(=O)O)CC[C@]4(C)[C@H]3CC[C@]12C	inactive
CCCCCCCCCCCCCCCCCC(=O)OCCO	inactive

Compound	Potency
CCO[C@H]1CN(C2CCC(O)(c3ccc4c(c3)OCO4)CC2)C[C@@H]1NC(=O)CNC(=O)c1cccc(C(F)(F)F)c1 (stereo not given in full)	inactive
Fc1ccc(-c2nc(C3CCNCC3)sc2-c2ccnc(NC3CC3)n2)cc1	13 µM (active)
CC(=O)O[C@H]1C[C@@H]2CC[C@@H]3[C@H](CC[C@@]4(C)[C@H]3C[C@H](N3CC[N+](C)(C)CC3)[C@@H]4OC(C)=O)[C@@]2(C)C[C@@H]1N1CC[N+](C)(C)CC1	inactive
CCC(C(C)O)n1ncn(-c2ccc(N3CCN(c4ccc(OCC5COC(Cn6cncn6)(c6ccc(F)cc6F)C5)cc4)CC3)cc2)c1=O (stereo not given)	18.4 µM (active)
C=C[C@@]1(C)C=C2C(=O)C(O)=C3[C@](C)(C(=O)O)CC[C@@H]4C[C@]34[C@]2(O)C(=O)C1	10.1 µM (active)
COC1CC(O[C@H]2CC[C@]3(C)C4CC[C@]5(C)C(C6=CC(=O)OC6)=CCC56OC46CC[C@@H]3C2)OC(C)C1O[C@@H]1O[C@H](CO[C@@H]2O[C@H](CO)[C@@H](O)[C@H](O)[C@H]2O)[C@@H](O)[C@H](O)[C@H]1O (stereo not given in full)	3.1 µM (active)
O=P(O)(O)OC(Cn1cncn1)(Cn1cncn1)c1ccc(F)cc1F	inactive
CC[N+]1(C/C2=C/CCCCCC2)CCC(NC(=O)C2c3cc(Cl)ccc3Oc3ccc(Cl)cc32)CC1 (stereo not given)	inactive
CC1CCC(=O)CC(SCC(O)C(=O)O)CCC(=O)O1 (stereo not given)	inactive
CC(=O)O[C@@]12CO[C@@H]1C[C@H](O)[C@@]1(C)C(=O)[C@H](O)C3=C(C)[C@@H](OC(=O)[C@H](O)[C@@H](NC(=O)OC(C)(C)C)c4ccccc4)C[C@@](O)([C@@H](OC(=O)c4ccccc4)C12)C3(C)C (stereo not given in full)	0.126 µM (active)
Nc1nc2c(ncn2C2OC3COP(=O)(O)OC3C2O)c(=O)[nH]1 (stereo not given)	inactive
COC(=O)c1sccc1S(=O)(=O)Nc1ccc(Nc2ccccc2)cc1OC	inactive
FC(F)(F)c1ccc(CNc2ccc(Cc3c[nH]c4ncc(Cl)cc34)cn2)cn1	14.6 µM (active)
CC(C)c1noc(C2CCN(c3ncnc(Nc4ccc(S(C)(=O)=O)cc4F)c3[N+](=O)[O-])CC2)n1	inactive
Cc1cc(-c2ncc(-c3cccnc3)cc2/C=C/c2ccccc2)cnc1-c1cccnc1	10.3 µM (active)
Cc1cc(C)c(S(=O)(=O)n2cc(C)cc2C)c(C)c1	inactive
CC1(C)SCCN(S(=O)(=O)c2ccc(Oc3ccncc3)cc2)[C@H]1C(=O)NO	inactive
C[C@@H]1CC[C@@]23CC[C@]4(C)[C@@](C=CC5[C@@]6(C)CC[C@H](O)C(C)(C)C6CC[C@]54C)(OC2=O)C3[C@H]1C (stereo not given in full)	inactive
CCOc1ccc(-n2c([C@@H](C)N(Cc3cccnc3)C(=O)Cc3ccc(OC(F)(F)F)cc3)nc3ncccc3c2=O)cc1	inactive
O=P(O)(O)C(Sc1ccc(Cl)cc1)P(=O)(O)O	inactive
